Laboratory results from PubChem BioAssay AID1159580 (chemical genetic matrix, 2015).
In all, about 5,500 compounds went through this assay and about 2,000 (36%) were called active. Inconclusive results (about 18%) are left out. No stated cut-off is given here; in the data, active means normalized growth mostly below about 0.91 (no sharp cut-off); inconclusive means no clear call, values can overlap the other calls; inactive means mostly above about 0.92. Some of the results follow.

Experiment: chemical genetic growth profiling, strain panel (AID 1159580);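 further: tested at 20 µM; growth read once vehicle control cultures reached saturation at 30 °C; 1 = growth at the plate median or of vehicle wells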
Settings: S. cerevisiae deletion strains, growth OD
[1] = locus YCL061C, strain MRC1, stronger effect = lower value
[2] = locus YHR030C, strain SLT2, stronger effect = lower value
[3] = locus YAL013W, strain DEP1, stronger effect = lower value
[4] = locus YBR229C, strain ROT2, stronger effect = lower value
[5] = locus YDL101C, strain DUN1, stronger effect = lower value
[6] = locus YDL134C, strain PPH21, stronger effect = lower value
[7] = locus YDR150W, strain NUM1, stronger effect = lower value
[8] = locus YEL061C, strain CIN8, stronger effect = lower value
[9] = locus YGR078C, strain PAC10, stronger effect = lower value
[10] = locus YHR087W, strain rtc3, stronger effect = lower value
[11] = locus YJR043C, strain POL32, stronger effect = lower value
[12] = locus YJR075W, strain HOC1, stronger effect = lower value
[13] = locus YLR039C, strain RIC1, stronger effect = lower value
[14] = locus YLR058C, strain SHM2 (second series), stronger effect = lower value
[15] = locus YLR085C, strain ARP6, stronger effect = lower value
[16] = locus YLR262C, strain YPT6, stronger effect = lower value
[17] = locus YML094W, strain GIM5, stronger effect = lower value
[18] = locus YMR219W, strain ESC1, stronger effect = lower value
[19] = locus YMR263W, strain SAP30, stronger effect = lower value
[20] = locus YMR307W, strain GAS1, stronger effect = lower value
[21] = locus YNL153C, strain GIM3, stronger effect = lower value
[22] = locus YNL298W, strain CLA4 (second series), stronger effect = lower value
[23] = locus YNL322C, strain KRE1, stronger effect = lower value
[24] = locus YNR030W, strain Alg12, stronger effect = lower value
[25] = locus YPL055C, strain LGE1, stronger effect = lower value
[26] = locus YPL241C, strain CIN2, stronger effect = lower value
[27] = locus YPR135W, strain CTF4, stronger effect = lower value
[28] = locus YKL190W, strain CNB1, stronger effect = lower value
[29] = locus YNL128W, strain TEP1, stronger effect = lower value

Measured: normalized growth

C=C(NC(=O)C(=C)NC(=O)c1csc(C2=NC3c4csc(n4)C4NC(=O)c5csc(n5)C(C(C)(O)C(C)O)NC(=O)C5CSC(=N5)C(=CC)NC(=O)C(C(C)O)NC(=O)c5csc(n5)C3(CC2)NC(=O)C(C)NC(=O)C(=C)NC(=O)C(C)NC(=O)C(C(C)CC)NC2C=Cc3c(C(C)O)cc(nc3C2O)C(=O)OC4C)n1)C(N)=O (centres undefined)
inactive: locus YAL021C, strain ccr4, stronger effect = lower value 1.01 | locus YAL026C, strain drs2, stronger effect = lower value 1.01 | locus YAL030W, strain snc1, stronger effect = lower value 1.01 | locus YBL061C, strain skt5, stronger effect = lower value 1 | locus YBR009C, strain hhf1, stronger effect = lower value 1 | locus YBR023C, strain chs3, stronger effect = lower value 1.01 | locus YBR171W, strain sec66, stronger effect = lower value 1.02 | locus YBR231C, strain swc5, stronger effect = lower value 1.01 | locus YBR279W, strain paf1, stronger effect = lower value 0.986 | locus YCL011C, strain gbp2, stronger effect = lower value 1 | locus YCL016C, strain dcc1, stronger effect = lower value 1.02 | [1] 1.01 | locus YCL069W, strain vba3, stronger effect = lower value 1.01 | locus YCR088W, strain abp1, stronger effect = lower value 1.02 | locus YDL005C, strain med2, stronger effect = lower value 0.993 | locus YDL040C, strain nat1, stronger effect = lower value 0.993 | locus YDR001C, strain nth1, stronger effect = lower value 1.01 | locus YDR069C, strain doa4, stronger effect = lower value 1.01 | locus YDR137W, strain rgp1, stronger effect = lower value 1.04 | locus YDR159W, strain sac3, stronger effect = lower value 1 | locus YDR195W, strain ref2 1.01 | locus YDR297W, strain sur2, stronger effect = lower value 1 | locus YDR334W, strain swr1, stronger effect = lower value 1.02 | locus YDR335W, strain msn5, stronger effect = lower value 0.991 | locus YDR392W, strain spt3, stronger effect = lower value 1.01 | locus YEL003W, strain gim4, stronger effect = lower value 1.01 | locus YEL037C, strain rad23, stronger effect = lower value 1 | locus YEL061C, strain CIN8 (second series), stronger effect = lower value 1.02 | locus YER015W, strain faa2, stronger effect = lower value 0.993 | locus YER016W, strain bim1, stronger effect = lower value 1 | locus YER111C, strain swi4, stronger effect = lower value 1.03 | locus YER155C, strain BEM2 (second series), stronger effect = lower value 1.06 | locus YFR010W, strain ubp6, stronger effect = lower value 1.01 | locus YGL167C, strain pmr1, stronger effect = lower value 1.01 | locus YGL173C, strain kem1, stronger effect = lower value 1.01 | locus YGL227W, strain vid30, stronger effect = lower value 0.989 | locus YGL240W, strain doc1, stronger effect = lower value 1.01 | locus YGL253W, strain hxk2, stronger effect = lower value 1.01 | locus YHR013C, strain ard1, stronger effect = lower value 1.03 | locus YHR027C, strain rpn1, stronger effect = lower value 1.01 | [2] 0.979 | locus YHR079C, strain IRE1, stronger effect = lower value 0.99 | locus YHR142W, strain chs7, stronger effect = lower value 1.03 | locus YJL092W, strain hpr5, stronger effect = lower value 1.01 | locus YJL095W, strain BCK1 (second series), stronger effect = lower value 1.01 | locus YJL095W, strain BCK1, stronger effect = lower value 0.981 | locus YJL115W, strain asf1, stronger effect = lower value 1.01 | locus YJL129C, strain trk1, stronger effect = lower value 1 | locus YJL154C, strain vps35, stronger effect = lower value 1.02 | locus YJL164C, strain tpk1, stronger effect = lower value 1.01 | locus YJL166W, strain qcr8, stronger effect = lower value 1.02 | locus YJL187C, strain SWE1, stronger effect = lower value 1.01 | locus YJR066W, strain TOR1, stronger effect = lower value 0.968 | locus YKL160W, strain elf1, stronger effect = lower value 1.02 | locus YKR026C, strain gcn3, stronger effect = lower value 0.997 | locus YKR091W, strain srl3, stronger effect = lower value 0.984 | locus YLL001W, strain dnm1, stronger effect = lower value 1.02 | locus YLL026W, stronger effect = lower value 0.995 | locus YLL041C, strain sdh2, stronger effect = lower value 1.01 | locus YLR027C, strain aat2, stronger effect = lower value 0.999 | locus YLR113W, strain HOG1, stronger effect = lower value 0.987 | locus YLR221C, strain rsa3, stronger effect = lower value 0.994 | locus YLR258W, strain gsy2, stronger effect = lower value 1.02 | locus YLR262C, strain YPT6 (second series), stronger effect = lower value 1.04 | locus YLR320W, strain mms22, stronger effect = lower value 1.02 | locus YLR342W, strain FKS1, stronger effect = lower value 1.02 | locus YLR357W, strain rsc2, stronger effect = lower value 0.969 | locus YLR370C, strain arc18, stronger effect = lower value 1 | locus YLR384C, strain iki3, stronger effect = lower value 1.01 | locus YML120C, strain ndi1, stronger effect = lower value 1 | locus YMR058W, strain fet3, stronger effect = lower value 1 | locus YMR125W, strain sto1, stronger effect = lower value 1.01 | locus YMR129W, stronger effect = lower value 0.999 | locus YMR205C, strain PFK2, stronger effect = lower value 1.01 | locus YMR231W, strain pep5, stronger effect = lower value 0.983 | locus YNL071W, strain lat1, stronger effect = lower value 1.01 | locus YNL183C, strain NPR1, stronger effect = lower value 0.971 | locus YNL209W, strain ssb2, stronger effect = lower value 1 | locus YNL248C, strain rpa49, stronger effect = lower value 0.994 | locus YNL322C, strain KRE1 (second series), stronger effect = lower value 1.02 | locus YNR049C, strain mso1, stronger effect = lower value 1.01 | locus YOR001W, strain rrp6, stronger effect = lower value 1.02 | locus YOR070C, strain gyp1, stronger effect = lower value 1.01 | locus YOR080W, strain dia2, stronger effect = lower value 1.02 | locus YOR083W, strain WHI5, stronger effect = lower value 1.01 | locus YOR106W, strain vam3, stronger effect = lower value 1.03 | locus YOR231W, strain MKK1, stronger effect = lower value 0.981 | locus YOR265W, strain rbl2, stronger effect = lower value 1.02 | locus YOR270C, strain vph1, stronger effect = lower value 1 | locus YOR290C, strain snf2, stronger effect = lower value 1.01 | locus YPL051W, strain arl3, stronger effect = lower value 1.01 | locus YPL078C, strain atp4, stronger effect = lower value 1.01 | locus YPL106C, strain sse1, stronger effect = lower value 0.982 | locus YPL240C, strain hsp82, stronger effect = lower value 0.997 | locus YPL256C, strain CLN2, stronger effect = lower value 0.979

O=C(NC(=S)Nc1ccccn1)c1ccccc1
active: [8] 0.783 | [2] 0.401 | [13] 0.573 | [15] 0.428 | [16] 0.788 | [17] 0.777 | [20] 0.476 | [22] 0.67 | [24] 0.8 | locus YOL006C, strain TOP1, stronger effect = lower value 0.213 | [25] 0.825 | [26] 0.807 | [27] 0.552
inactive: [3] 0.962 | [4] 0.948 | [5] 0.942 | [6] 0.977 | [7] 0.956 | [9] 0.962 | [10] 1 | [11] 0.955 | [12] 0.988 | [14] 0.976 | [18] 0.964 | [19] 0.993 | [21] 0.933 | [23] 1

CCC(C(=O)Nc1ccc(C(F)(F)F)cc1)c1ccccc1 (centres undefined)
inactive: [3] 0.989 | [4] 0.984 | [1] 0.958 | [5] 0.956 | [6] 0.977 | [7] 0.952 | [8] 1.03 | [9] 0.958 | [2] 0.986 | [10] 0.998 | [11] 0.972 | [12] 0.96 | [28] 0.982 | [13] 0.923 | [14] 0.982 | [15] 0.925 | [16] 0.987 | [17] 0.981 | [18] 0.994 | [19] 0.99 | [29] 0.982 | [21] 0.968 | [22] 0.945 | [23] 0.99 | [24] 0.976 | [25] 1.01 | [26] 0.932 | [27] 0.906

CC(C)c1ccc(NC(=S)NC(=O)c2ccc(C(F)(F)F)cc2)cc1
active: [15] 1.23 [resistant]
inactive: [3] 1 | [4] 1.02 | [1] 1.01 | [5] 1.01 | [7] 1 | [8] 1.02 | [9] 1.02 | locus YGR229C, strain SMI1, stronger effect = lower value 1.02 | [2] 1.1 | [10] 1.02 | [11] 1.01 | [12] 1 | [28] 1.02 | [13] 1.09 | [14] 1.02 | [16] 1.07 | [17] 1.02 | [18] 1.01 | [19] 1 | [20] 1.3 | [29] 1.02 | [21] 0.989 | [22] 1.06 | [23] 1.01 | [24] 1.01 | [25] 0.997 | [26] 1.13 | [27] 1.09
